In PubChem BioAssay (NCATS):
Several values for one entry are separate records, joined by “and”; a condition that tells them apart may be missing. Equal entries are not always repeated. Results filed as inconclusive are left out. Activity calls are given as the source filed them. Unless noted, the call rests on the fitted dose curve; in most records, active means well fitted curve in the direction sought with a large enough effect; inconclusive means small, poorly fitted or top-dose-only effect, or another doubt; inactive means no such curve, though single readings can be large; an effect the other way counts as inactive or inconclusive.

Experiments:
[1] = test system: Zika virus NS2B-NS3 protease; assay: Primary screen GU AMC qHTS for Zika virus inhibitors (AID 1347154);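 further: 0% = no-inhibitor control and -100% = no-enzyme control; nearly all actives have a fitted effect of over 70% in size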
Method in brief: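 Unlinked Zika NS2B hydrophilic domain–NS3 protease complex at 25 nM in 10 mM Tris-HCl pH 8.0, 0.01% Tween 20, with an AMC peptide substrate. Fluorescence change (340/450 nm) over 15 min at room temperature, normalized to controls, fitted to 4-parameter Hill.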

[2] = molecular target: N-terminal Xaa-Pro-Lys N-methyltransferase 1 (Homo sapiens) (UniProt Q9BV86); assay: Confirmatory qHTS for Inhibitors of N-terminal methyltransferase 1 (NTMT1): MTaseGlo Assay (AID 1645874);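 further: luminescence from SAH made as NTMT1 methylates SPKRIA peptide using SAM; 0% = DMSO control and -100% = no-enzyme control; nearly all actives have a fitted effect of over 65% in size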
Method in brief: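 Compounds are incubated with 125 nM NTMT1 and 100 uM SAM for 15 min before the SPKRIA peptide (1 uM) starts a 30 min room-temperature methylation. SAH is measured by coupled luciferase luminescence and curves fitted to a Hill equation.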

[3] = Primary qHTS for inhibitors of nuclear receptor binding SET domain protein 2 (NSD2) in an isogenic RCH-ACV NSD2 p.E1099K mutant (9B) (AID 1645876); further: potency means the concentration at half of the fitted maximal effect; nearly all actives have a fitted effect of over 70% in size
[4] = Primary qHTS for inhibitors of nuclear receptor binding SET domain protein 2 (NSD2) in an RCH-ACV wild type WT cells (2C) (AID 1645877); further: potency means the concentration at half of the fitted maximal effect; nearly all actives have a fitted effect of over 70% in size
[5] = molecular target: Glutathione peroxidase 1 (Homo sapiens) (UniProt P07203); assay: Primary qHTS Assay for Inhibitors of Recombinant Selenoprotein Glutathione Peroxidase 1 (GPX1) (AID 1845191); further: on the % scale 0 is the no-effect control and ±100 the full control effect; nearly all actives have a fitted effect of over 65% in size
Method in brief: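 GR-coupled assay: compounds preincubated 30 min at room temperature with GPX1, then reaction started with CHP; final 10 nM GPX1, 1 mM GSH, 0.5 mM CHP, 0.5 mM NADPH, 100 nM GR, 0.01% BSA, pH 7.5 Tris buffer. NADPH fluorescence (340/450 nm) read at 0 and 15 min.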

[6] = molecular target: Phospholipid hydroperoxide glutathione peroxidase GPX4 (Homo sapiens) (UniProt P36969); assay: Primary qHTS Assay for Inhibitors of Recombinant Selenoprotein Glutathione Peroxidase 4 (GPX4) (AID 1845192); conditions: outcome: dose series up to 50 µM unless noted; further: on the % scale 0 is the no-effect control and ±100 the full control effect; nearly all actives have a fitted effect of over 65% in size
Method in brief: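 GR-coupled assay: recombinant GPX4 preincubated 30 min with compound at room temperature; final 200 nM GPX4, 1 mM GSH, 0.5 mM cumene hydroperoxide, 0.5 mM NADPH, 100 nM GR, 0.01% BSA, pH 7.5 Tris. NADPH fluorescence (340/450 nm) read at 0 and 15 min.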

[7] = qHTS drug screen for cell cycle checkpoint inhibitors in PARPi-resistant BRCA-mutant ovarian cancer cell lines. (AID 1963452; calls by dose curve); conditions: PEO1/OlaR viability, CellTiter-Glo luminescence, 96 h, stronger effect = lower value
Method in brief: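 PEO1, PEO4 and PEO1/OlaR ovarian cancer cells, 600 per well, exposed 96 h at 37C to a dilution series. Viability read by CellTiter-Glo luminescence, normalized to DMSO and empty wells; activity summarized as Z-AUC.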

[8] = molecular target: Cytochrome P450 1A2 (Homo sapiens) (UniProt P05177); assay: p450-cyp1a2 (AID 410; calls by dose curve; further: potency means the concentration at half of the fitted maximal effect;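 on activity change, negative = inhibition: -100% = full effect of reference inhibitor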)
Method in brief: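 20nM CYP1A2 with 100uM Luciferin-ME (at Km) in 100mM KPO4; compound preincubated 10 min, NADPH regeneration added, 60 min at room temperature. Luciferin quantified by luminescence after detection reagent; normalized to 57 uM furafylline.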

[9] = molecular target: Glucocorticoid receptor (Homo sapiens) (UniProt P04150); assay: GR-GFP Redistribution (AID 450;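 active means compounds whose dose series gives a full or clear partial fitted curve of increased nuclear translocation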; further: potency means the concentration at half of the fitted maximal effect); conditions: U2OS GR-GFP nuclear translocation, laser cytometry, 2 h
[10] = molecular target: Glucocorticoid receptor (Homo sapiens) (UniProt P04150); assay: GR-EFC Redistribution (AID 451; calls by dose curve; further: potency means the concentration at half of the fitted maximal effect); conditions: CHO-K1 GR-EFC translocation, beta-gal luminescence, 2 h
Method in brief: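 CHO-K1 cells expressing nuclear EA and GR-ED fragments of b-gal; compounds titrated up to 46 uM final, 2 h at 37 C. GR nuclear translocation read as complemented b-gal luminescence after 1 h RT detection.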

[11] = molecular target: Mitogen-activated protein kinase 10 (Mus musculus) (UniProt Q61831); assay: JNK3 AlphaScreen Assay (AID 530; active means well fitted curve in either direction with a large enough effect, not every such curve was filed as active;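 further: kinase came from lysate of stimulated human HepG2 cells; signal reports phosphorylation of biotinylated GST-cJun 1-79 at Ser73 with 10 µM ATP; on the % scale 0 is the no-effect control and ±100 the full control effect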)
Method in brief: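 Pre-activated (IL-1β/TNFα) JNK3 in HepG2 lysates phosphorylates biotin-GST-cJun(1-79), 10 uM ATP; anti-phospho-cJun(Ser73) AlphaScreen read at room temperature, pH 7.6 Tris buffer. Compounds pre-incubated 15 min as titrations.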

[12] = molecular target: 3',5'-cyclic-AMP phosphodiesterase 4B (Homo sapiens) (UniProt Q07343); assay: qHTS Assay for Inhibitors of PDE-IV (AID 607; active means well fitted activation curve with a large enough effect in the main read-out, with a control signal flat, not every such curve was filed as active; further: % of control where 0% means no effect)
Method in brief: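 Live HEK293 cells with a modified cyclic nucleotide-gated (CNG) channel report intracellular cAMP via membrane-potential dye fluorescence (ex 535/em 590 nm). Endogenous PDE-IV was targeted. Compounds were tested at up to 22.9 uM final; RO 20-1724 100 uM served as control.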

[13] = qHTS Assay for Lipid Storage Modulators (AID 1519; calls by dose curve); conditions: Drosophila S3 cells, BODIPY lipid droplet/cell ratio, laser cytometry, cells loaded with oleic acid; for activity change, negative = inhibition: at 57.5 µM (top of the series)
Method in brief: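 Cells seeded at 5,000 per well were treated with compounds over a concentration series and loaded with oleic acid (400 uM, as added). Lipid droplet fluorescence (488 nm excitation, 500-530 nm channel) was read by laser-scanning cytometry and normalized to 20 uM Triacsin C.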

[14] = molecular target: Ubiquitin carboxyl-terminal hydrolase 1 (Homo sapiens) (UniProt O94782); assay: Inhibitors of USP1/UAF1: Pilot qHTS (AID 504865);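 further: rhodamine fluorescence freed from ubiquitin-rhodamine substrate followed over time; top concentration of the series differs between compounds; on the % scale 0 is the no-effect control and ±100 the full control effect; nearly all actives have a fitted effect of over 35% in size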
Method in brief: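 USP1/UAF1 complex at 1 nM preincubated 15 min at room temperature with compound, then Ub-Rho substrate added at 150 nM final. Fluorescence (480/540 nm) read kinetically in 50 mM HEPES pH 7.8, 0.5 mM EDTA, 1 mM TCEP, 0.1 mg/ml BSA, 0.01% Tween-20.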

[15] = molecular target: DNA dC->dU-editing enzyme APOBEC-3G (Homo sapiens) (UniProt Q9HC16); assay: qHTS for inhibitors of Vif-A3G interactions: Validation (AID 588379); further: 0% is about no effect
Method in brief: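 HeLa cells stably expressing Vif and A3G-eYFP, 700 cells/well, incubated overnight at 37 deg C, then exposed to compound overnight at 37 deg C. Inhibition of Vif-mediated degradation read as increased yellow fluorescence (Ex 488/Em 500-530) by laser-scanning cytometry.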

[16] = NCATS anti-infectives library activity on HEK293 viability as a counter-qHTS vs the C. elegans viability qHTS (AID 1745854);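 further: HEK293 cells exposed to compounds for 24 hr before the viability read; on the % scale 0 is the no-effect control and ±100 the full control effect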
Method in brief: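 HEK293 cells (1,500/well) exposed 24 hr at 37C to 1:5 titrations, up to 41.7 uM final; counter-screen to a C. elegans viability qHTS. Viability by CellTiter-Glo luminescence after 10 min at room temperature; digitonin as control.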

[17] = molecular target: Cytochrome P450 3A4 (Homo sapiens) (UniProt P08684); assay: qHTS Assay for Inhibitors and Substrates of Cytochrome P450 3A4 (AID 884); further: on the % scale 0 is the no-effect control and ±100 the full control effect; nearly all actives have a fitted effect of over 50% in size
Method in brief: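 20 nM human CYP3A4 with 25 uM Luciferin-PPXE (at KM) in 200 mM KPO4, preincubated 10 min with compound; NADPH regeneration started a 60 min RT reaction. Luciferin detected by luminescence, normalized to 57 uM ketoconazole as full inhibition.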

[18] = molecular target: Cytochrome P450 2D6 (Homo sapiens) (UniProt P10635); assay: qHTS Assay for Inhibitors and Substrates of Cytochrome P450 2D6 (AID 891); further: potency means the concentration at half of the fitted maximal effect; nearly all actives have a fitted effect of over 60% in size
Method in brief: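 Human CYP2D6 (5 nM) with 30 uM Luciferin-ME EGE (at Km) in 100 mM KPO4, compound preincubated 10 min, then NADPH regeneration system for 60 min at room temperature. Luciferin read by luminescence; normalized to 1.43 uM quinidine.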

[19] = AP1 Signaling Pathway (AID 357; active means well fitted curve in either direction with a large enough effect, not every such curve was filed as active;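 further: ME-180 reporter cells stimulated with EGF at its EC50 level; on the % scale 0 is the no-effect control and ±100 the full control effect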); conditions: ME-180 AP-1-bla reporter, EGF-induced, beta-lactamase ratio, 5 h; at 17.2 µM (top of the series)
Method in brief: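 Modulation of EGF-driven AP-1 transcription was assessed with a beta-lactamase reporter in ME-180 cells. Compound and EC50 EGF were co-incubated 5 hours at 37 °C before 2.5-hour CCF4 loading at room temperature and dual-emission reading.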

[20] = NFAT Signaling Pathway (AID 444; active means well fitted curve in either direction with a large enough effect, not every such curve was filed as active;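 further: carbachol stimulus at about its EC50 of 1 µM final; on the % scale 0 is the no-effect control and ±100 the full control effect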); conditions: Jurkat NFAT-bla M1, carbachol, beta-lactamase ratio, 5 h; at 17.2 µM (top of the series)
Method in brief: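 Jurkat cells with NFAT-driven β-lactamase reporter and co-expressed M1 receptor, stimulated with carbachol (final 1 uM, ~EC50), compound titration, 5 h at 37 °C. CCF4 loaded 1 h at RT; 460/530 nm ratio gave %activity and AC50.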

[21] = Stat Signaling Pathway (AID 446; active means well fitted curve in either direction with a large enough effect, not every such curve was filed as active); conditions: ME-180 (cervical carcinoma) SIE beta-lactamase reporter, IL-6 stimulated, 5 h; at 17.2 µM (top of the series)
Method in brief: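 IL-6/STAT signaling read in ME-180 cells via an SIE beta-lactamase reporter. Stimulus was 40 pM IL-6 (its AC50) for 5 hrs, so both activation and inhibition register.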

[22] = measured here: cell count channel max response
[23] = measured here: lipid channel max response

Sequence of Ubiquitin carboxyl-terminal hydrolase 1 (Homo sapiens) (O94782 whole entry, looked up): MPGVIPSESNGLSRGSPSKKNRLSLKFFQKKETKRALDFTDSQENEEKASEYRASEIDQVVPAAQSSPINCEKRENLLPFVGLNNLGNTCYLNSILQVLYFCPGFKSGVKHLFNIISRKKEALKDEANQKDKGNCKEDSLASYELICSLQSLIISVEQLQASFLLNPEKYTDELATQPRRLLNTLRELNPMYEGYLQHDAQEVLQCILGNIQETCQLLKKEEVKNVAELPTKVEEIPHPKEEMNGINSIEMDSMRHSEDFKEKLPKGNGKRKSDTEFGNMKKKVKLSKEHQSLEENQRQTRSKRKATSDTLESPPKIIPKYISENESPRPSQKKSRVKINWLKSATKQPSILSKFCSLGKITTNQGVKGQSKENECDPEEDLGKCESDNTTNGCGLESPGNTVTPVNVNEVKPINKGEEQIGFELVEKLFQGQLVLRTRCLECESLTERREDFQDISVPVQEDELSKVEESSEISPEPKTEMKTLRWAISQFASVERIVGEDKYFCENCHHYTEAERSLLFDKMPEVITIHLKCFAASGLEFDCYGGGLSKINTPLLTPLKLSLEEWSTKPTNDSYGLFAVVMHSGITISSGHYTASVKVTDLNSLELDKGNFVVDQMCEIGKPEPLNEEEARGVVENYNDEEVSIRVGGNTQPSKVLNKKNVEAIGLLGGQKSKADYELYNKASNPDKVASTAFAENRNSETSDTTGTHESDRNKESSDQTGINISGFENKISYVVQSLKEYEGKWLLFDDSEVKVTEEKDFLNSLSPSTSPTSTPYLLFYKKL
Sequence of 3',5'-cyclic-AMP phosphodiesterase 4B (Homo sapiens) (Q07343 whole entry, looked up): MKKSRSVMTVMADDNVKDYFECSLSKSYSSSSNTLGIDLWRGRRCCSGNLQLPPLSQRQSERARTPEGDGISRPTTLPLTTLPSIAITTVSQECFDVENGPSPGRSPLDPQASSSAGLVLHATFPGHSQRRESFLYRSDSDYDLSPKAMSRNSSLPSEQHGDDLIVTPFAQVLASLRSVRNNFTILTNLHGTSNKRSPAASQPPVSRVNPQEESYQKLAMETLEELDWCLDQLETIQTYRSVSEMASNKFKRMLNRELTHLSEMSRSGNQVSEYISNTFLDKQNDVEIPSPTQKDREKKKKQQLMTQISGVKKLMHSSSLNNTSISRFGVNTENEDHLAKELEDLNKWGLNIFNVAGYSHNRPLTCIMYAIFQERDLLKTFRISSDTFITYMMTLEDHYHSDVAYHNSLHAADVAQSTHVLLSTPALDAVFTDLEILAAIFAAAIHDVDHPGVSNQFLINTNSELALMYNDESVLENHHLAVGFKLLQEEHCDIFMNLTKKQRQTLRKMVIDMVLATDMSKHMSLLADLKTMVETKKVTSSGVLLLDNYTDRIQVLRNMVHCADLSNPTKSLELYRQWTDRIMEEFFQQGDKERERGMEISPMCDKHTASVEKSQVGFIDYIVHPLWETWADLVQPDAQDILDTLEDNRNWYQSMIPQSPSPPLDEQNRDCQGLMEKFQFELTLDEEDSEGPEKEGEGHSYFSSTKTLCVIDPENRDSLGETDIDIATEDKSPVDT
Sequence of DNA dC->dU-editing enzyme APOBEC-3G (Homo sapiens) (Q9HC16 whole entry, looked up): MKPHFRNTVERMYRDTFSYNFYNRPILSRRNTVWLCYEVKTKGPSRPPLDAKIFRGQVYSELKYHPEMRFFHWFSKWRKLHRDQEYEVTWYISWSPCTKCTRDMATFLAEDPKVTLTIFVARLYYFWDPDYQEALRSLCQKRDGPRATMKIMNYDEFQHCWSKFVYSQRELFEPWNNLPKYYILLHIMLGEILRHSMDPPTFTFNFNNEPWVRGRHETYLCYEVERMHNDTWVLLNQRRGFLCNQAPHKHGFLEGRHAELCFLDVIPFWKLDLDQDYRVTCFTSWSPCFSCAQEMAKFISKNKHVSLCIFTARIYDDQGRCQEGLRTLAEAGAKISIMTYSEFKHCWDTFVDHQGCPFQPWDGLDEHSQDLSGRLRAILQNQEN
Sequence of Cytochrome P450 1A2 (Homo sapiens) (P05177 whole entry, looked up): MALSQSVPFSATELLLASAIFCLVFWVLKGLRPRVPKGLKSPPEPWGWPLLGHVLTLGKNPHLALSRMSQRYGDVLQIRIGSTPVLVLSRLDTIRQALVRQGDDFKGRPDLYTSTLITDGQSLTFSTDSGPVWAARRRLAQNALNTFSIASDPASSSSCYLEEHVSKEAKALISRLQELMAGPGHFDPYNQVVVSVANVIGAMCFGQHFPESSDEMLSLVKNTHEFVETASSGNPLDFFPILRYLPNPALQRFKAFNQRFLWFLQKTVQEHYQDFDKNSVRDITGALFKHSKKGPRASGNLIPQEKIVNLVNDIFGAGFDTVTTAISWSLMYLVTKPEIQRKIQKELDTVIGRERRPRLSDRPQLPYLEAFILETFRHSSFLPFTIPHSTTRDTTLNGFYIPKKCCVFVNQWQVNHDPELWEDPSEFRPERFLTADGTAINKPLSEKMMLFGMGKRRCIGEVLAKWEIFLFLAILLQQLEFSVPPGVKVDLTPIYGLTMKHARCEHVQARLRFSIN
Sequence of Glucocorticoid receptor (Homo sapiens) (P04150 whole entry, looked up, the tested form may be a part): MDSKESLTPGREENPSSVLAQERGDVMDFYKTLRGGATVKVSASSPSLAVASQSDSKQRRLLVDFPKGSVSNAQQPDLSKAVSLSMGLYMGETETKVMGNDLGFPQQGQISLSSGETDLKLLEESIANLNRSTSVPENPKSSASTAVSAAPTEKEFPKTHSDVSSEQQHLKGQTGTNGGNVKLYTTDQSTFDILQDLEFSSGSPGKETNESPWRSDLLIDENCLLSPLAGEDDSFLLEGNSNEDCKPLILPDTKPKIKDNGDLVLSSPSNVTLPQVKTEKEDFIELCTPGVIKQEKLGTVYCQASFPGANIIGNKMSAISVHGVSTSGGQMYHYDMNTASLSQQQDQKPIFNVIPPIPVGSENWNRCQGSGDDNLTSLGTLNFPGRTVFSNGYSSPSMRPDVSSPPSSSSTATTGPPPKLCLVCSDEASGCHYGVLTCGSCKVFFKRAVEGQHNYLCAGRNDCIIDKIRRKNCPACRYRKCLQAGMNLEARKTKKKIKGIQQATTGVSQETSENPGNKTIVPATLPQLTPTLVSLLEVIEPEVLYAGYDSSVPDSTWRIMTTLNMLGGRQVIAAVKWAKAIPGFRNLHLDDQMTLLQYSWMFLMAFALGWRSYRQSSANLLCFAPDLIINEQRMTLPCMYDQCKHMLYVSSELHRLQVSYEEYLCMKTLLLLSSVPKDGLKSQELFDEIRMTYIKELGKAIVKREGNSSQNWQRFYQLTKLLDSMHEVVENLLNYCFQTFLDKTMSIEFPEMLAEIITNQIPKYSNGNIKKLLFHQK
Sequence of Cytochrome P450 2D6 (Homo sapiens) (P10635 whole entry, looked up): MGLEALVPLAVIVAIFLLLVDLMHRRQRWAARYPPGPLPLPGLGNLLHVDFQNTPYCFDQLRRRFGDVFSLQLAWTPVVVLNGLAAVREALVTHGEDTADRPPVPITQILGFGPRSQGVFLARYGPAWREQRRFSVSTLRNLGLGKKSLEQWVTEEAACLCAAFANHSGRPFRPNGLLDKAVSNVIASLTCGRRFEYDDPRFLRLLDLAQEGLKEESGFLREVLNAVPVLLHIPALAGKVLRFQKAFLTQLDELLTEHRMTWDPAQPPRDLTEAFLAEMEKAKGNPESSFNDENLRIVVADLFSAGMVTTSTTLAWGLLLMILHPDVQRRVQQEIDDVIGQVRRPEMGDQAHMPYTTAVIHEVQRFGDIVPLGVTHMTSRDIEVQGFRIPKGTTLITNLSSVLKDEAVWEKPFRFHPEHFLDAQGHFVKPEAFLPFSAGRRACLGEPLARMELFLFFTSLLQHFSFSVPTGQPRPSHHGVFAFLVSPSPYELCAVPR
Sequence of Phospholipid hydroperoxide glutathione peroxidase GPX4 (Homo sapiens) (P36969 whole entry, looked up): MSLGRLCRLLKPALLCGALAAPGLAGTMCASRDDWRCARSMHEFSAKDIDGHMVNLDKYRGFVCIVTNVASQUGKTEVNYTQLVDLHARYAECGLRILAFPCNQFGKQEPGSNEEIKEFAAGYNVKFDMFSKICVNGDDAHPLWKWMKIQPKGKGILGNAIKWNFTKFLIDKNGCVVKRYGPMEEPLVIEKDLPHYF
Sequence of Glutathione peroxidase 1 (Homo sapiens) (P07203 whole entry, looked up): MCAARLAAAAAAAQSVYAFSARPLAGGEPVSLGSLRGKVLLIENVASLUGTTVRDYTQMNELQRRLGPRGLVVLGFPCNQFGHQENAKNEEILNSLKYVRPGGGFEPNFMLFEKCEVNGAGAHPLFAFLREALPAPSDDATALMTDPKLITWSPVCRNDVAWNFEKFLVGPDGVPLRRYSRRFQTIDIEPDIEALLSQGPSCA
Sequence of N-terminal Xaa-Pro-Lys N-methyltransferase 1 (Homo sapiens) (Q9BV86 whole entry, looked up): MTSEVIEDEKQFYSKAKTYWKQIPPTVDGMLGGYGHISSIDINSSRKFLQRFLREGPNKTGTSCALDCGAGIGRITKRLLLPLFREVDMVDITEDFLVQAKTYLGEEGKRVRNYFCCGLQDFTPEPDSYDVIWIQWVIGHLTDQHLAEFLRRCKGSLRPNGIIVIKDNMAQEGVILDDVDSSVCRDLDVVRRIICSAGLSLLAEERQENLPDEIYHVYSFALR
Sequence of Cytochrome P450 3A4 (Homo sapiens) (P08684 whole entry, looked up): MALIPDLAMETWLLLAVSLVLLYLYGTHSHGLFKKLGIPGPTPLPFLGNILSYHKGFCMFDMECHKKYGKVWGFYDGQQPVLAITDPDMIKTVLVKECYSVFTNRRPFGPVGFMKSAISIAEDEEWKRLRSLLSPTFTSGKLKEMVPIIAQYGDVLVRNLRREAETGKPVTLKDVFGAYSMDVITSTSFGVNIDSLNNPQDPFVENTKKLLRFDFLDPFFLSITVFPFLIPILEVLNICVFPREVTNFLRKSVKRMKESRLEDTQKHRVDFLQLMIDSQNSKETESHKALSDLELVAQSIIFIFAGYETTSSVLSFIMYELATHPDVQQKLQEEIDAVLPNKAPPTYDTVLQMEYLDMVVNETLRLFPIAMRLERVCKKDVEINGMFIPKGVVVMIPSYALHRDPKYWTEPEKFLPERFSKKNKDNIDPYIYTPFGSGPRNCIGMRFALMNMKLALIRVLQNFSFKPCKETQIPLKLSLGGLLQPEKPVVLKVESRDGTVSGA

CC(=O)C1CCC2C3CCC4=CC(=O)CCC4(C)C3CCC12C (stereo not drawn)
active: Potency [3] 20.9 µM | Potency [4] 18.6 µM
inactive: Potency [1] | Potency [2] | Potency [5] | Potency [6] | Z-AUC [7] -0.653
-0.267: Z-AUC ([7]; measured here: PEO4 Z-AUC)
-0.604: Z-AUC ([7]; measured here: PEO1 parental Z-AUC)

CS(=O)(=O)Nc1c(O)ccc2c1CCC[C@H]2C1=NCCN1
-17.3%: max response [13, 23]
-12.4%: max response [13, 22]
inactive: Potency [8] | Potency [9] > 46 µM | Potency [10] > 46 µM | Potency [11] | Potency [12] | activity change, negative = inhibition [13] -4.88% | Potency [14] | Potency [15] | Potency [1]

O=C(/C=C/c1ccccc1)NC(NC(=S)Nc1cccc2cccnc12)C(Cl)(Cl)Cl (stereo not drawn)
inactive: Potency [1] | outcome [16]

O=c1[nH]cnc2ccccc12
inactive: Potency [17] | Potency [1] | outcome [16]

N[C@@H](Cn1cc(I)c(=O)n(Cc2ccc(C(=O)O)cc2)c1=O)C(=O)O
active: Potency [8] 31.6 µM | Potency [18] 2.51 µM
4.58%: max response [13, 22]
inactive: Potency [9] > 46 µM | Potency [10] > 46 µM | Potency [11] | activity change, negative = inhibition [13] 2.45% | Potency [14] | Potency [15] | Potency [1]
1.43%: max response [13, 23]

CC(=O)Nc1ccc(OC[C@@H](O)CNC(C)C)cc1
active: Potency [18] 3.16 µM
inactive: activity change, negative = inhibition [19] 5.39% | Potency [8] | activity change, negative = inhibition [20] -18.7% | activity, negative = inhibition [21] 9.62% | Potency [9] > 20.6 µM and > 46 µM | Potency [10] > 20.6 µM and > 46 µM | Potency [11] | Potency [12] | Potency [14] | Potency [15] | Potency [1]
